High-throughput results (PubChem BioAssay)
G9a block = G9a (human) methyltransferase inhibition; Q96KQ7; AID 504332; hit rate 8.8% among 350,000; G9a H3K9 monomethylation, AlphaScreen, 2 h; Potency, µM (top dose mostly 102 µM), actives largely listed as inhibitors; further: nearly all actives have a fitted effect of over 75% in size
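Quantitative HTS format: methyltransferase activity on a biotin-tagged H3K9 peptide is measured by AlphaScreen, using a rabbit anti-monomethyl-H3K9 antibody with streptavidin donor and anti-IgG acceptor beads. Final levels are 20 nM enzyme, 500 nM peptide, 20 uM SAM; 2 h RT.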
HP1b binding inh = blocks HP1-beta chromodomain binding to methylated histone tails. P83916. AlphaScreen HP1-beta / biotin-H3K9me3 peptide binding. Potency, µM (series often up to 114 µM), actives largely listed as inhibitors. hit rate 0.56% among 390,000; further: nearly all actives have a fitted effect of over 70% in size
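Compound inhibition of the preformed complex between 50 nM HP1-beta and 50 nM biotinylated H3K9me3 peptide was read by AlphaScreen. Buffer was PBS pH 7.4 with 0.01% Tween-20. Incubations ran 30 min at room temperature, with 10 ug/mL donor/acceptor beads.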
BAZ2B inh = blocks human BAZ2B; Q9UIF8; AlphaScreen BAZ2B-H3K14Ac peptide displacement; Potency, µM (doses to about 114 µM), most hits filed as inhibitors; hit rate 4.4% among 360,000; AID 504333; further: nearly all actives have a fitted effect of over 60% in size
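Multi-concentration screen (max 110 uM) measuring displacement of acetylated histone H3 peptide from BAZ2B by AlphaScreen, using 50 nM protein, 50 nM peptide and 10 ug/mL streptavidin donor plus Ni-chelate acceptor beads.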
JMJD2A Tudor = JMJD2A Tudor domain (human) inhibition; AlphaScreen JMJD2A-Tudor / H3K4me3 peptide binding; Potency, µM (top dose mostly 114 µM), hits mostly inhibitors; hit rate 4.4% among 390,000; further: nearly all actives have a fitted effect of over 50% in size
GLS inhibitor = glutaminase GLS (human) inhibition | GLS enzymatic activity, qHTS titration | Potency, µM (series often up to 45.5 µM), most hits filed as inhibitors | O94925 | hit rate 0.21% among 410,000
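hKGA in 45 mM KH2PO4 (pH 8.2), 0.02% Tween-20 with compound, then 1mM L-Glutamine (stock as added) plus glutamate oxidase/HRP/Amplex red coupling mix. Fluorescence read initially and after 30 min at RT; signal change reflects glutamate formation.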
Hits are given with their value; 0 = inactive; ? = inconclusive; - = no result given; [ ] = another dose, or the depositor's remark. This is a sample that favours compounds with a hit; in the whole collection about 10% have one here. The call rests on the fitted dose curve; in most records, active means well fitted curve in the direction sought with a large enough effect; inconclusive means small, poorly fitted or top-dose-only effect, or another doubt; inactive means no such curve, though single readings can be large; an effect the other way counts as inactive or inconclusive.

SMILES	G9a block	HP1b binding inh	BAZ2B inh	JMJD2A Tudor	GLS inhibitor
N#CCc1c(C#N)c(N)nc(N2CCN(c3ccc(F)cc3)CC2)c1C#N	50µM	0	0	?	0
Nc1ccccc1C(=O)NNc1ncc(C(F)(F)F)cc1Cl	0	0	50µM	0	0
Cc1cccc(CN2CCN(C3CN(Cc4ccc([N+](=O)[O-])cc4)S(=O)(=O)C3)CC2)c1 (stereo unspecified)	-	-	-	-	0
c1ccc(CN2CCOCC2)nc1	-	0	-	11.2µM	0
Cc1cc(F)ccc1NCC(=O)Nc1ccccc1Br	50µM	0	0	0	0
CCCOc1ccc(N2C(=O)CC(SCCN)C2=O)cc1 (stereo unspecified)	3.55µM	0	0	0	0
COc1ccc(S(=O)(=O)N2CCC(N3CCN(Cc4ccccc4)C(=O)C3=O)CC2)cc1	0	0	0	79.4µM	0
CCOC(=O)C1CCN(C(=O)CC(NS(=O)(=O)c2ccc(OC)cc2)C(C)C)CC1 (stereo unspecified)	0	0	0	16µM	?
Cc1ccccc1NC(=S)Nc1cccc2cnccc12	1.78µM	0	0	0	0
O=C(CSc1ncn[nH]1)NCc1ccccc1	0	0	0	0	0
NC(=O)c1ccc(NC(=O)CNc2cc(S(=O)(=O)N3CCOCC3)ccc2N2CCCC2)cc1	-	0	-	0	0
COc1cccc(-c2cc(N(C)Cc3ccco3)ncn2)c1	0[0.501 µM]	-	-	-	-
COc1cc(/C=C/C(=O)OCC(=O)N2CC3(C)CC2CC(C)(C)C3)ccc1O (stereo unspecified)	0	0	0	0	0
COCc1c(C(=O)NCc2ccccc2CN2CCCC2)oc2ccccc12	0[12.7 µM]	0	0	0	0
CN(C(=O)CCc1nc(-c2ccccc2F)no1)c1ccc(Cl)cc1	0	0	0	0	0
COc1ccc(CN2CCOCC2)cc1	0	0	?	0	0
Cc1ccc2c(-c3csc(N)n3)c[nH]c2c1	45µM	-	0	-	-
CCOC(=O)c1[nH]c(C)c(CCC(=O)Nc2ccc(N(CC)CC)cc2C)c1C	14µM	0	0	0	0
Cc1ccccc1CN1CC2=C(CCN(Cc3ccccc3)C2=O)N2CCN=C12	-	-	-	-	0
COc1ccc(C(=O)[C@H]2[C@H]3C(=O)N(c4ccccc4)C(=O)[C@H]3C3C=CC=NN32)cc1 (stereo partly specified)	?	0	0	?	0
Cc1ccc(OCC(=O)N/N=C\c2cn(C)c3ccccc23)c([N+](=O)[O-])c1	0[2.33 µM]	0	0	0	0
Cc1ccc(C)c(S(=O)(=O)N2CCCC2CNC(=O)C(=O)NC2CC2)c1 (stereo unspecified)	0	0	0	0	0
O=C(NNc1ncnc2ccccc12)c1cccc(Cl)c1	79.4µM	0	79.4µM	0	0
CC(C)(C)OC(=O)C[C@H]1C/C=C\C[C@H](CC(=O)N[C@H](CO)Cc2ccccc2)C(=O)N[C@@H](Cc2ccccc2)COC1=O	-	0	-	0	0
CC(/C=C1\SC(=S)N(CCCC(=O)Nc2ccc(C(=O)O)c(O)c2)C1=O)=C\c1ccccc1	?	?	?	40µM	0
SMILES	G9a block	HP1b binding inh	BAZ2B inh	JMJD2A Tudor	GLS inhibitor
CCCC12CN3CC(CCC)(CN(C1)C3c1c(C)[nH]c(=O)[nH]c1=O)C2=O (stereo unspecified)	0	0	0	0	0
COC(=O)/C=C/C(=O)N1CCN(c2ccccc2)CC1	50µM	0	0	0	0
c1cc(CN2CCN(C3CCCCCC3)CC2)ccn1	1.78µM	?	-	20µM	0
CC(=O)Nc1ccc(-n2c(C)ccc2-c2ccccc2)cc1	?	0	?	0	0
Cc1ccc2cc(C3CC(c4ccco4)=NN3S(C)(=O)=O)c(Cl)nc2c1 (stereo unspecified)	-	0	?	0	0
CCCOc1ccc(N2C(=O)CC(N(O)c3ccccc3)C2=O)cc1 (stereo unspecified)	?	0	0	0	0
Cc1nn(CC(=O)Nc2sc3c(c2C#N)CCC(C(C)(C)C)C3)c(C)c1[N+](=O)[O-] (stereo unspecified)	44.7µM	0	0	0	0
Cn1c(=O)c2ncn(CC(=O)Nc3ccc(N4CCOCC4)cc3)c2n(C)c1=O	14µM	0	0	0	0
Brc1cccc(CSc2nnc(-c3ccncc3)o2)c1	45µM	0	0	0	0
COc1cccc(C(=O)N2CCN(Cc3ccccc3C(F)(F)F)CC2)c1	3.55µM	?	28.2µM	0[11.4 µM]	0
COC(=O)c1ccc(Sc2ccc(C)cc2)c(N)c1	0[12.7 µM]	0	0	0	0
CCn1cc(S(=O)(=O)N2CCc3ccccc3C2)cn1	-	0	0	0	0
O=C1CCCC2=C1C(c1ccncc1)n1c(nc3ccccc31)N2 (stereo unspecified)	-	0	0	56µM	0
CCOC(=O)c1c(C)[nH]c(C(=O)OCc2ccccc2)c1C	0	0	0	0	0
Cc1ccccc1C(=O)Nc1cccc(C(=O)OCc2cc(=O)n3c(C)csc3n2)c1	0	0	0	0	0
O=[N+]([O-])c1ccc(C2=NN(c3ccccc3)C(c3ccco3)C2)cc1 (stereo unspecified)	?	?	0	?	0
O=[N+]([O-])c1ccc(-c2c[nH]c(=S)[nH]2)cc1	2µM	?	0	?	0
CCOc1cc(/C=C2/C(=O)NN(c3cccc(Cl)c3)C2=O)ccc1O	31.6µM	0	35.5µM	?	0
N#CC1=C(N)OC2=C(CCC/C2=C/c2ccoc2)C1c1ccoc1 (stereo unspecified)	16µM	-	?	-	-
CC(C)N1CCN(C(=O)c2ccc([N+](=O)[O-])cc2)CC1	-	?	-	79µM	0
COc1ccc(CCNC(=O)CSCc2ccc([N+](=O)[O-])cc2)cc1OC	0	?	0	20µM	?
O=C(CCN1C(=O)C2CC=C(Cl)CC2C1=O)N1CCCCC1 (stereo unspecified)	11µM	0	0	?	0
Cc1c(SCCO)c(=O)[nH]c2cc3c(cc12)OCO3	50µM	0	0	0	0
CCOC(=O)CSc1n[nH]c(-c2ccco2)n1	0	0	0	?	0
CCOC(=O)c1c(Nc2ccc(OC)cc2)nnc(-c2ccccc2)c1-c1ccccc1	7.9µM	0	?	?	0
SMILES	G9a block	HP1b binding inh	BAZ2B inh	JMJD2A Tudor	GLS inhibitor
COc1ccccc1NS(=O)(=O)c1cc(NC(=O)C(C)NC(N)=O)ccc1N1CCCC1 (stereo unspecified)	?	0	0	0	0
N#CC1(NC(=O)COc2cc(F)ccc2[N+](=O)[O-])CCCCC1	?	0	0	0	0
COc1ccccc1N(CC(=O)NCCSc1ccccc1)S(=O)(=O)c1ccc(C)cc1	0	0	0	0	0
Cc1ccc2occ(CC(=O)Nc3ccc(Cl)c(C(F)(F)F)c3)c2c1	0	0	0	0	0
Cc1ccc(OCC(=O)Nc2cc(Cl)ccc2-n2cncn2)c(C)c1	-	-	-	-	0
O=C(NNC(=O)C12CC3CC(CC(C3)C1)C2)c1ccccn1	-	0	0	0	0
CCOc1cc(CNC(=O)c2ccc3nc(C(C)C)oc3c2)cc(OCC)c1OCC	0	0	0	0	0
COc1ccc(F)cc1S(=O)(=O)Nc1cc2c3c(c1)CCN3C(=O)CC2	45µM	0	0	0	0
